Experimental findings from ChEMBL document CHEMBL1961873, “Compounds: GSK PKIS; Assays: Nanosyn kinase panel” (2012) are described below.

Each structure is given as a SMILES string.

Experiment [1] addresses Platelet-derived growth factor receptor beta (Homo sapiens) (UniProt P09619). Particulars: at 1 µM.
Experiment [2] has as its target Tyrosine-protein kinase FRK (Homo sapiens) (UniProt P42685). The following applies: at 0.1 µM.
Experiment [3] shares this target. The following applies: at 1 µM.
The target in experiment [4] is Protein-tyrosine kinase 2-beta (Homo sapiens) (UniProt Q14289). The following applies: at 0.1 µM.
Sequence of Protein-tyrosine kinase 2-beta (Homo sapiens) (Q14289 whole entry, looked up): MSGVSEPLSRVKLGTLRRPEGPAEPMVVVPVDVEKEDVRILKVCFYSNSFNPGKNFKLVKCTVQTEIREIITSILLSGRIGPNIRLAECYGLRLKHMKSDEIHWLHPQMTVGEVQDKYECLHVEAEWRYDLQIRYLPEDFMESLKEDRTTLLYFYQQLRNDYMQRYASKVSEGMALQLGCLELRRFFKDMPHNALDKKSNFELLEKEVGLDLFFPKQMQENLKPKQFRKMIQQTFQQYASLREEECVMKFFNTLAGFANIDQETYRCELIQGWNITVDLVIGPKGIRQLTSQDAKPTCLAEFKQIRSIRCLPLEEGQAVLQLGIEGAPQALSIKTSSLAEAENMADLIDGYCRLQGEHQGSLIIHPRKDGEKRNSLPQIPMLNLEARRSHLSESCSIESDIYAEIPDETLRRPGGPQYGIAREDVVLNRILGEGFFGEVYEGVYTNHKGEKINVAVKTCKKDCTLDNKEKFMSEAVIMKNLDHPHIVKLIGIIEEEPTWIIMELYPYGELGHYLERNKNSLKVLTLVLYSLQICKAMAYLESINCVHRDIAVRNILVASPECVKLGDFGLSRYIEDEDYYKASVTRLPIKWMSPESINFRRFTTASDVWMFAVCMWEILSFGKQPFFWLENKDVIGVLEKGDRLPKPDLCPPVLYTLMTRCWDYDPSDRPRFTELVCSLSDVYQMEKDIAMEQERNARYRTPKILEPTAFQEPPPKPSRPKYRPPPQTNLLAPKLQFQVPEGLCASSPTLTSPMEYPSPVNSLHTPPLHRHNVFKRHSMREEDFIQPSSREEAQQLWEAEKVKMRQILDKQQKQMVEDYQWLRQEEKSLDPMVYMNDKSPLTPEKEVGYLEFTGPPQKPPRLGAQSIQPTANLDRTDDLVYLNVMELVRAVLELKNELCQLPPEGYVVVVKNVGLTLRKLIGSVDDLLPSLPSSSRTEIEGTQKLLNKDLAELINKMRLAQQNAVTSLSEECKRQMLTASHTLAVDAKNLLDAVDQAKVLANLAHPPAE
The target is the same in experiment [5]. Particulars: at 1 µM.
Experiment [6] concerns the target Proto-oncogene tyrosine-protein kinase receptor Ret (Homo sapiens) (UniProt P07949). Particulars: at 0.1 µM.
Experiment [7] has the same target. The following applies: at 1 µM.
The test system of experiment [8] is Proto-oncogene tyrosine-protein kinase receptor Ret (Homo sapiens), P07949 [V804L]. Particulars: at 0.1 µM.
Sequence of Proto-oncogene tyrosine-protein kinase receptor Ret (Homo sapiens), P07949 [V804L] (P07949 whole entry V804L): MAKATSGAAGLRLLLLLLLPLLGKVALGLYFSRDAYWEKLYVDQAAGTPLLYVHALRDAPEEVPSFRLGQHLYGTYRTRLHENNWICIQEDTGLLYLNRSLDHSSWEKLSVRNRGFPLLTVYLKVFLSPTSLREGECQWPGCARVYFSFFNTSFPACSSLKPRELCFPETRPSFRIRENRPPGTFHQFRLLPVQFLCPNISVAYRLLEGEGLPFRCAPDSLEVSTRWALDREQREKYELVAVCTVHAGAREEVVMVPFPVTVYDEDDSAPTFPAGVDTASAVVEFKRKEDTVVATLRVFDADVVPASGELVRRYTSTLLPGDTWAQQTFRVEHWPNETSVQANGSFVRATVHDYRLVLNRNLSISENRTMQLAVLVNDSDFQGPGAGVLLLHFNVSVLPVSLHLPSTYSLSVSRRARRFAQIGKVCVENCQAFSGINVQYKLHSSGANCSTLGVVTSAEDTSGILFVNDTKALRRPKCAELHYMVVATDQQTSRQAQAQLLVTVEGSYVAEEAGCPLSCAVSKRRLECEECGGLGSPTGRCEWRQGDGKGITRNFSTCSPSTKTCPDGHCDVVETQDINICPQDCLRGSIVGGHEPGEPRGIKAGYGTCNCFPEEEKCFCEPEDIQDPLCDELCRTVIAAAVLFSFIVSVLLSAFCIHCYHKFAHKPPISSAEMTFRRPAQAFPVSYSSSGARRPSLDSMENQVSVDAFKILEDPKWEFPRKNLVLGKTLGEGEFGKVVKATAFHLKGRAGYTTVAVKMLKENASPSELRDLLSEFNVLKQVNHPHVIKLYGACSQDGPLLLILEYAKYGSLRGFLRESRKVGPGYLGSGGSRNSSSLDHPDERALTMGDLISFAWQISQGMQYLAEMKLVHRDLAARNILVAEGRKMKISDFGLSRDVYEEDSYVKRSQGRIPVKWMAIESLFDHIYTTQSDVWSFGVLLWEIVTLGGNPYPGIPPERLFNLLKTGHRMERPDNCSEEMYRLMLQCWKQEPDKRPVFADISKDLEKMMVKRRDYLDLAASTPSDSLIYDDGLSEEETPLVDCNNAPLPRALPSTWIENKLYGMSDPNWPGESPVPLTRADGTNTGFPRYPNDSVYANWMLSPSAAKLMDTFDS
Experiment [9] shares this test system. The following applies: at 1 µM.
Experiment [10] concerns Proto-oncogene tyrosine-protein kinase receptor Ret (Homo sapiens), P07949 [Y791F]. Particulars: at 0.1 µM.
Sequence of Proto-oncogene tyrosine-protein kinase receptor Ret (Homo sapiens), P07949 [Y791F] (P07949 whole entry Y791F): as the sequence (P07949 whole entry V804L) above, with Y791F, L804V counted along it

Sequence of Proto-oncogene tyrosine-protein kinase receptor Ret (Homo sapiens) (P07949 whole entry): as the sequence (P07949 whole entry V804L) above, with L804V counted along it
Sequence of Platelet-derived growth factor receptor beta (Homo sapiens) (P09619 whole entry): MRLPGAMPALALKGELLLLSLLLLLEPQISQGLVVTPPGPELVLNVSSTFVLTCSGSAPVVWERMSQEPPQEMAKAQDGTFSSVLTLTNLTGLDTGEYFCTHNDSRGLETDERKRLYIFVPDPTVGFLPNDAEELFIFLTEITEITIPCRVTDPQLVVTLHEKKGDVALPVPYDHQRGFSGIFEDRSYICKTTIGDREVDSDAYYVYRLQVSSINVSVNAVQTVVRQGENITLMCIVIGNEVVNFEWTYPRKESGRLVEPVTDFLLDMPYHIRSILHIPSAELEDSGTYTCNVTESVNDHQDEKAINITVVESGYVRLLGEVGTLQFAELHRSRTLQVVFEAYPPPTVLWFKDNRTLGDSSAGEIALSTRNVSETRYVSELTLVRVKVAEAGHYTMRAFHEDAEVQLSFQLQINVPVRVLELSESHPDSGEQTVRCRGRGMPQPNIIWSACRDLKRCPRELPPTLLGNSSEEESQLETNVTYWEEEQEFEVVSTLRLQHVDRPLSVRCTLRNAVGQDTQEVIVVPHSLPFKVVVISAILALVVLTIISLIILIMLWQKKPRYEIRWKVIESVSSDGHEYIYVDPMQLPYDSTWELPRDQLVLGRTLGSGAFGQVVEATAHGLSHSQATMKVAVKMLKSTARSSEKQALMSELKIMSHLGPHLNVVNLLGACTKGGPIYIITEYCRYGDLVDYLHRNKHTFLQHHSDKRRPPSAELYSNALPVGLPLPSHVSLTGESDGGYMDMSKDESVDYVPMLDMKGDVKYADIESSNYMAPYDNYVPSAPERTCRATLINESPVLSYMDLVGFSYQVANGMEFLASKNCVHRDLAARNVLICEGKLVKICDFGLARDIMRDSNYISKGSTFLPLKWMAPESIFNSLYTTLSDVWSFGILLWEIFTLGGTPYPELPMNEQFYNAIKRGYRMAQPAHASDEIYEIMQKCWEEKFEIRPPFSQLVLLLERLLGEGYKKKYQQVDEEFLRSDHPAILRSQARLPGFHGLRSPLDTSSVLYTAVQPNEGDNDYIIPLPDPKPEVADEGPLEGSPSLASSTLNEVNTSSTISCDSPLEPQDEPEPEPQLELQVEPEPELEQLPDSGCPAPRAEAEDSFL
Sequence of Tyrosine-protein kinase FRK (Homo sapiens) (P42685 whole entry): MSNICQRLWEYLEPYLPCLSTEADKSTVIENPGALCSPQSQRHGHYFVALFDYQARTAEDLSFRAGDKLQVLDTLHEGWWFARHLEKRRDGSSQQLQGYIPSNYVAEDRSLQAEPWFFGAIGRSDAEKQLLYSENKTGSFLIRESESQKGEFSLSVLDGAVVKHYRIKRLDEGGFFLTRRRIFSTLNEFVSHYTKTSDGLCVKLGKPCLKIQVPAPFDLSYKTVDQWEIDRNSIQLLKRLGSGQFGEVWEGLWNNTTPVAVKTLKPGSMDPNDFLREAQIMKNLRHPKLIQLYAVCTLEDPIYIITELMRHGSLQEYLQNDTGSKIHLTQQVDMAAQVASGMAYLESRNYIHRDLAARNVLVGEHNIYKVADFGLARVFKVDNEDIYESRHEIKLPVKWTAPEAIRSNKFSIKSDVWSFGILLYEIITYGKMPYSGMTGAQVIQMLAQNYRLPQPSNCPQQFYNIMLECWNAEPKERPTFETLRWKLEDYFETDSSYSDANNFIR

`CC1=C(C(=O)Nc2ccc3[nH]ncc3c2)C(c2ccc(Cl)c(Cl)c2)CC(=O)N1` (stereo not given): the inhibition in experiment [1] stood at 6.02%; in [2] it was 1.03%; in [3] it was 7.47%; in experiment [4], 6.27%; in experiment [5], 8.74%; in [6], 5.65%. For the same molecule, the inhibition worked out at 22.8% in experiment [7], 3.81% in experiment [8], 16.5% in experiment [9] and 8.05% in [10].
`CCc1cccc(NC(=O)Nc2ccc(Oc3ccc4nc(NC(=O)OC)[nH]c4c3)cc2)c1`: the inhibition is 56.3% in experiment [1]; -0.04% in [2]; 2.98% in experiment [3]; 0.73% in experiment [4]; 8.1% in experiment [5]; 72.8% in experiment [6]. Moreover, the inhibition was 79.9% in experiment [7], 35.6% in experiment [8], 63.1% in experiment [9] and 53.5% in experiment [10].
Take `NC(=O)c1ccc(-c2nc(-c3ccccn3)c(-c3ccc4c(c3)OCO4)[nH]2)cc1`: the inhibition was 7.47% in [1]; 0.98% in experiment [2]; -0.16% in experiment [3]; 1.97% in [4]; 6.61% in [5]; 6.29% in [6]. The inhibition in experiment [7] is 8.97%; in experiment [8], 4.67%; in experiment [9], 5.88%; in experiment [10], 6.95%.
For the molecule `O=C(Nc1n[nH]c2nc(-c3ccco3)c(Br)cc12)C1CC1`, the inhibition in experiment [1] is 6.81%; in experiment [2], 1.22%; in experiment [3], 4.35%; in experiment [4] it was -1.24%; in [5] it was 3.71%; in [6], 6.36%. For the same molecule, the inhibition in experiment [7] came out at 4.7%; in experiment [8], 4.14%; in experiment [9], 0.95%; in experiment [10], 4.67%.
For `COc1cc2ncn(-c3cc(O[C@@H](C)c4ccccc4Cl)c(C(N)=O)s3)c2cc1OC`, the inhibition is 68.2% in experiment [1]; 5.42% in [2]; 4.28% in [3]; -0.4% in [4]; 14% in experiment [5]; 33.6% in experiment [6]. Also, the inhibition in experiment [7] came out at 72.1%; in experiment [8], 8.18%; in [9], 38.3%; in [10], 32.5%.
With `COC(=O)Nc1nc2cc(Oc3ccc(NC(=O)Nc4cccc(C(=O)O)c4)cc3)ccc2[nH]1`, the inhibition is 16.2% in experiment [1]; 0.4% in experiment [2]; 0.91% in [3]; -5.8% in experiment [4]; 6.37% in experiment [5]; 7.47% in [6]. In addition, the inhibition in [7] worked out at 14.1%; in experiment [8], 2.8%; in experiment [9], 15%; in experiment [10] it was 1.53%.
With `COc1cc2ncn(-c3cc(OCc4ccccc4C(F)(F)F)c(C(N)=O)s3)c2cc1OC`, the inhibition in experiment [1] was 83.5%; in experiment [2], 3.08%; in [3] it was 3.46%; in [4], 2.32%; in experiment [5] it was 19.4%; in experiment [6] it was 14.5%. The inhibition in experiment [7] was 41.6%; in experiment [8] it was 10.4%; in [9], 34.3%; in experiment [10] it was 17.9%.
Turning to `N#Cc1c(NC(=O)c2cccc3ccccc23)sc2c1CCCC2`, the inhibition in experiment [1] came to 9.27%; in [2] it was 2.64%; in experiment [3], 1.48%; in [4] it was 2.95%; in experiment [5], 5.82%; in experiment [6] it was 5.35%. Further, the inhibition in experiment [7] turned out to be 5.82%; in experiment [8] it was 3.1%; in [9], 3.6%; in experiment [10], 5.18%.
For `CS(=O)(=O)Nc1ccc(N/C=C2\C(=O)Nc3ccccc32)cc1`, the inhibition in experiment [1] is 38%; in experiment [2] it was -0.66%; in [3], 0.76%; in experiment [4] it was -3.21%; in [5], 20.1%; in experiment [6] it was 10.4%. Moreover, the inhibition in [7] stood at 49.4%; in experiment [8], 17.9%; in experiment [9], 66.2%; in experiment [10] it was 8.53%.
As for `CCCN1CCC(Oc2cc(Nc3nc(Nc4cccc(F)c4C(N)=O)c4cc[nH]c4n3)c(OC)cc2Cl)CC1`, the inhibition in experiment [1] was 8.63%; in experiment [2] it was -0.17%; in experiment [3] it was 0.23%; in experiment [4], 38.2%; in [5], 92.4%; in experiment [6] it was 7.67%. For the same molecule, the inhibition in experiment [7] was 12.8%; in experiment [8] it was 3.55%; in experiment [9], 15.5%; in experiment [10] it was 4.36%.
For `CN1CCC(C(=O)Nc2n[nH]c3nnc(-c4ccccc4)cc23)CC1`, the inhibition worked out at 7.79% in experiment [1]; 2.63% in experiment [2]; 2.86% in experiment [3]; 13.3% in [4]; 15.2% in experiment [5]; 1.29% in experiment [6]. Further, the inhibition in experiment [7] amounted to 2.61%; in experiment [8], 4.66%; in experiment [9], 14.7%; in experiment [10] it was 3.08%.
For `CC1=C(C(=O)Nc2ccc3[nH]ncc3c2)C(c2ccc3ccccc3c2)CC(=O)N1` (stereo not given), the inhibition is 13.7% in [1]; 2.73% in experiment [2]; 17.3% in experiment [3]; 3.97% in experiment [4]; 7.64% in experiment [5]; 20.4% in experiment [6]. The inhibition was 65.8% in experiment [7], 12.4% in experiment [8], 53.2% in [9] and 20.1% in [10].
As for `Cc1ccc(NC(=O)c2ccnc(N3CCCC3)c2)cc1-c1ccc(C(=O)NCC2CC2)cc1`, the inhibition in [1] stood at 13.4%; in experiment [2], 2.28%; in experiment [3] it was 2.38%; in experiment [4], 12.2%; in [5], 9.43%; in experiment [6], 6.99%. Moreover, the inhibition amounted to 9.44% in experiment [7], 8.29% in experiment [8], 9.54% in experiment [9] and 10.7% in experiment [10].
Turning to `Cn1cc(C=C2C(=O)Nc3cccnc32)c2ccccc21`, the inhibition in experiment [1] turned out to be 42%; in [2], 0.71%; in experiment [3] it was 3.75%; in experiment [4], 5.59%; in experiment [5], 25.2%.
For `NS(=O)(=O)c1ccc(N/N=C2\C(=O)Nc3ccc(C(=O)NCCc4c[nH]cn4)cc32)cc1`, the inhibition is 82.7% in experiment [1]; 0.73% in [2]; 3.44% in experiment [3]; 12.8% in experiment [4]; 24.2% in experiment [5]; 15.3% in [6]. Also, the inhibition is 57.8% in [7], 42.6% in [8], 83.5% in [9] and 22.8% in experiment [10].
Consider `Nc1ncnc2occ(-c3ccc(NC(=O)Nc4cccc(C(F)(F)F)c4)cc3)c12`, for which the inhibition in experiment [1] turned out to be 94.8%; in experiment [2], 4.28%; in experiment [3], 21.2%; in [4], 8.39%; in experiment [5], 32.3%; in [6], 84.9%. Besides, the inhibition in experiment [7] amounted to 87.2%; in experiment [8] it was 64.8%; in [9] it was 79.9%; in [10], 73.9%.
As for `COc1cccc(-n2ncc3c(N/N=C/c4cccc(F)c4)ncnc32)c1`, the inhibition was 51.1% in experiment [1]; 1.84% in experiment [2]; 2.7% in [3]; 9.51% in experiment [4]; 9.99% in [5]; 2.64% in experiment [6]. Besides, the inhibition in [7] came out at 18.3%; in experiment [8] it was 3.55%; in experiment [9] it was 9.3%; in [10] it was 4.94%.
